Data as given in PubChem BioAssay.
The source made the active and inactive calls. No rule for the calls is given here.

Assay: Brca1-Bard1 BiLC signal decrease – luminescence, single concentration, counter-screen for Mdm2/MdmX interaction inhibitor project, confirmation (AID 504668)
Settings: Brca1/Bard1 bimolecular luciferase complementation counterscreen, at 8 µM, stronger effect = higher value

SMILES | inhibition
CCCCN(CC)CCNC(=O)c1cc2c(-c3ccc(Cl)cc3)nn(C)c2s1 | 31.2% (active)
O=C(NNc1c2ccccc2nc2ccccc12)C(O)c1ccccc1 (stereo unspecified) | 34.4% (active)
Oc1ccccc1C1CC(c2cccs2)=NC(c2ccc(Cl)cc2)N1 (stereo unspecified) | 28.5% (active)
CN(Cc1cnc2nc(N)nc(N)c2n1)c1ccc(C(=O)N[C@@H](CCC(=O)O)C(=O)O)cc1 | 29.8% (active)
COc1ccc([C@@H]2[C@@H]3C(=O)N(C(C)(C)C)C(=O)[C@@H]3[C@]3(Cc4ccccc4)C(=O)N(c4ccc(Br)cc4)C(=O)N23)cc1 | 35.6% (active)
Cc1ccc(C(=O)Nc2nc(-c3ccccn3)cs2)cc1S(=O)(=O)N1CCOCC1 | 23.2% (active)
Cc1cccc(NC(=O)Nc2cccc(Oc3c(F)c(F)c(F)c(F)c3F)c2)c1 | 32.5% (active)
CN(C)CCN(C(=O)/C=C/c1cccs1)c1nc2c(F)cc(F)cc2s1 | 28.9% (active)
CC(=O)NC(=S)Nc1ccc(NC(=S)NC(=O)/C=C/c2ccco2)cc1 | 35% (active)
CC1=Nc2cc(C(=O)N3CCCC3)ccc2Sc2c(C)ccc(C)c21 | 23.1% (active)
O=[N+]([O-])c1ccc(N=Nc2ccc(O)cc2O)cc1 | 29.5% (active)
C#CCn1c(=NC(=O)c2ccc(S(=O)(=O)N3CCc4ccccc4C3)cc2)sc2cc(S(N)(=O)=O)ccc21 | 23% (active)
N#CC1=C(N)C(C#N)(C#N)C(c2cccnc2)C2CC(c3ccccc3)CC=C12 (stereo unspecified) | 23.1% (active)
Oc1c(CN2CCN(c3ccccn3)CC2)cc(Cl)c2cccnc12 | 28% (active)
O=C(Nc1ccc(Cl)c([N+](=O)[O-])c1)C(Sc1ccccc1)c1ccccc1 (stereo unspecified) | 24.1% (active)
O=C(N/N=C/c1cc(Br)cc(Br)c1O)c1cccc(N2CCCC2=O)c1 | 26.3% (active)
O=S(=O)(c1ccc(Cl)cc1)N1CCN(Cc2ccc(O)c3ncccc23)CC1 | 25% (active)
Cc1ccc(S(=O)(=O)CCc2nc3ccccc3n2CCC#N)cc1 | 32.2% (active)
Cc1nc(NC2=NCN(CCCN3CCOCC3)CN2)nc2c(C)cccc12 | 25.4% (active)
CCCc1c(NC(=O)Nc2ccc(F)cc2)cnn1-c1ccccc1 | 29.3% (active)
CN(C)CCCNC(=S)NCC(c1ccc(Cl)cc1Cl)c1c[nH]c2ccccc12 (stereo unspecified) | 29.2% (active)

SMILES | inhibition
COc1ccc(/C=C2/SC(=S)N(CCCC(=O)Nc3cccc(O)c3)C2=O)cc1 | 28.6% (active)
Cc1ccc(NC(=O)Cn2nnc(C(=O)NCCc3ccccc3)c2N)cc1Cl | 29.3% (active)
COC(=O)[C@@]1(Cc2ccccc2)[C@H]2C(=O)N(Cc3ccccc3)C(=O)[C@H]2[C@H]2CN=C(SCc3ccc(C#N)cc3)N21 | 28.4% (active)
Cc1ccc(-n2nc(C)c3c(C)c(CCC(=O)Nc4ccc(CN5CCCC5)cc4)c(C)nc32)cc1 | 25.5% (active)
O=C(Nc1cccc([N+](=O)[O-])c1)c1cc2ccccc2cc1O | 31% (active)
COc1cccc(/C=C2\SC(=S)N(CCC(=O)NCCc3ccc(O)cc3)C2=O)c1 | 35.4% (active)
O=C(CCN1C(=O)/C(=C/c2ccccc2F)SC1=S)NCCc1ccc(O)cc1 | 33% (active)
CCCOc1ccc(/C=N/Nc2cc(N3CCOCC3)ncn2)c(O)c1 | 23.7% (active)
O=C(CCl)Nc1cccc(S(=O)(=O)N2CCCCCC2)c1 | 24% (active)
O=C(Nc1nc(-c2ccccn2)cs1)c1ccc(Cl)s1 | 24.4% (active)
CCOc1cc(CNCCO)cc(Br)c1OCc1ccc(Cl)cc1Cl | 25.5% (active)
COc1ccc(NC(=O)CSc2nc3c(sc4ccccc43)c(=O)n2CCCN2CCCC2)cc1 | 23.1% (active)
CC(C)CC(=O)NC(c1cccs1)c1ccc2cccnc2c1O (stereo unspecified) | 25.3% (active)
CC1CCN(CCCNC(=O)c2ccc3c(Cl)c4c(nc3c2)CCCC4)CC1 | 30.3% (active)
COc1cccc(/C=N/NC(=O)c2c(C)nc3ccc(Br)cn23)c1O | 32.3% (active)
CCCN(CCC)CCNC(=O)C1CCN(Cc2nc(-c3ccc(Cl)cc3)oc2C)CC1 | 30.3% (active)
COc1ccc(OC)c2[nH]c(C(=O)N/N=C/c3ccccc3O)cc12 | 32.5% (active)
O=C(Cc1ccccc1)N/N=C/c1cc(Br)cc(Cl)c1O | 29.2% (active)
O=C(CCCN1C(=O)/C(=C\c2cccc(Br)c2)SC1=S)Nc1cccnc1 | 24.4% (active)
CCN1CCN(Cc2ccc(NC(=O)c3ccc(C)c(NC(=O)c4cccc(-c5cn[nH]c(=O)c5)c4)c3)cc2C(F)(F)F)CC1 | 32% (active)
